Source: PubChem BioAssay AID1347426 (Functional Genomics Laboratory (NCATS/FGL), 2020)
Out of some 31,000 sequences screened, about 1,400 (4.5%) were called active. Only a selection was taken, and actives are over-represented in it overall. Unmarked numbers belong to inactive results.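 The calls were made as follows: active = median seed-adjusted z-score above 1 or below -1; inactive = the rest.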

assay: Novel Modifiers of Survival Motor Neuron (SMN) Protein: Gene Identification via Genome-wide siRNA Screen; conditions: HEK293T SMN2-luciferase reporter, siRNA knockdown, 72 h; actives lie on both sides;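 also: luminescence tracks full-length SMN protein made from the SMN2 reporter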
Procedure, shortened: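 Each of three siRNAs per gene is reverse-transfected (1 pmol) into reporter HEK293T cells whose luciferase output tracks SMN protein level. After 72 h culture, ONE-Glo luminescence is control-normalized, log10-transformed and MAD-standardized; Common Seed Analysis deprioritizes seed-driven hits.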

| Sequence | median seed-adjusted z-score |
| --- | --- |
| GAGAUAUACGAGGAGAUUATT against TIGD1 | 0.224 |
| GAAGGAGACUAAUGAGCAATT against FGD4 | -0.0017 |
| CCUGAAAUCAUAGAGUUAATT against KCNMA1 | 0 |
| CUAUCAUGGAAGAUGCUGATT against B3GNT4 | 0.124 |
| GCCUUAAAGACUUACCGAATT against USPL1 | -1.87 (active) |
| GGUUGGAACUCGUUCCUCATT against NLGN4X | -0.1 |
| CCCAGACUCUAGAUAGACATT against SULT1C3 | -0.731 |
| CCGUAUGUUUUGCUGCAAATT against ABCC4 | -1.66 (active) |
| CGGAUUAUCUUCUAUCUAUTT against SLC6A14 | 0 |
| GCAUCAUCGGUACCCAGUUTT against MPO | -0.223 |
| AAAAGACCGUCAACCCUUATT against A2BP1 | 1.17 (active) |
| GGUCGAAAAGCAAACUCAATT against PTPRN2 | -0.104 |
| GGGCUGCACCAAAGCCUAUTT against KLF14 | 0.0241 |
| GCAGAUCUCAUGUCCUCUATT against FPGS | -0.853 |
| GUUAUGCCUUUAUUAAUUUTT against SF3B4 | -2.56 (active) |
| GCGGAAAAGCUGUAUCUAUTT against POLR3E | -0.55 |
| GAAUCAACAAGAUUGGGAATT against CBS | -0.0696 |
| GGUGUUUGAUAUUCGAAUUTT against USP40 | 0.00437 |
| GGAUGAUGAGUACUCUGAATT against COL7A1 | 1.08 (active) |
| GGACAACAACUGAAAUGUATT against ZIM3 | -0.02 |
| CAACAACCCUUAUCGUAAATT against POLQ | 0.203 |
| CACCUGUUCGUGUCCUUCATT against SCTR | -0.352 |

| Sequence | median seed-adjusted z-score |
| --- | --- |
| GAGUGUAUGUGAUCAUCGATT against PRKCE | 0.568 |
| GUGUAAGAACUACUACAGATT against HPR | 0.237 |
| CGACUACAUGUUCAAGAUUTT against RAB3A | -0.0787 |
| UGGAAUAAGUGGGCUCUGATT against ADM | 0.65 |
| ACUUGAAUCUUAGCAUUCATT against RAD9A | -0.0564 |
| GGAUAGCUAAAGAAAUUCATT against IMPA1 | -0.295 |
| GGGUAGGUGAUAUCCAUAUTT against ZBTB5 | 0.314 |
| CAGUAUCCAUGGUGAUCUATT against ZP2 | 0.0455 |
| CAGCAGACGUAAAAAUUCATT against MSX2 | -0.406 |
| GGGCAUGGGUUUUAAUCGATT against PYGO1 | -1.23 (active) |
| GUGCUCGAAUGAUAACUAUTT against RAB2A | -0.038 |
| GCUCAUACCUCGGAUGUCATT against GPR31 | -0.0381 |
| GGAUAGUUACUGACCGGGATT against NCL | 1.33 (active) |
| UCAAUAAACUGCACGAAUATT against HS3ST1 | 1.21 (active) |
| CCUUCUCAACAUAGGAUAATT against ZNF257 | 0.306 |
| GGCUUCAGGUUAUAGUCAATT against OTX2 | -0.00351 |
| GGAAAUUGACUUUCUAAAATT against KRT84 | -0.645 |
| CCUUAAUCCUUUGUUAACATT against KPNA6 | -1.54 (active) |
| GGCCUUAGAUGAGUCCCUATT against PABPN1 | -0.757 |
| GGUCGAAGUGUACCCAGUATT against USP11 | -0.0327 |
| GAAUGCAGGGAGAAACUUATT against TRIM64 | -0.024 |
| CUAUGUACCGCUUCACUGATT against MMP9 | -1.15 (active) |

| Sequence | median seed-adjusted z-score |
| --- | --- |
| GAAACCUGCUGAUCUACGATT against CREB3L2 | -0.192 |
| AUAAAUACCUCGGACAUUATT against EIF1AX | 0.878 |
| GGCCUUCGGCUAAAAGAGATT against KIF22 | 0.283 |
| AGCUUGAAAUCUCAUGGAATT against SPINK5L2 | 0.482 |
| GCAAAUCUAUUUUCGGAAATT against AGTPBP1 | -0.201 |
| CGCCUUAUACUUUACCAAATT against MGC16703 | 0.55 |
| CUACUAUCCUGGUUCUGGATT against PROS1 | 0.436 |
| UCAUCUUCAUCGACCGGAATT against AGPAT1 | -1.38 (active) |
| GGACUACAGCGGACAAGGATT against WDR1 | -0.457 |
| CGUGUCCUGUCUGAACCAATT against ESCO2 | 0 |
| GACAUAUGCAAGAACUAUATT against PSAP | 0.107 |
| GGACGACUGCAGCAAGUUUTT against ATP2A3 | -0.28 |
| GCAUCUACGAGUUCAUCAUTT against FOXG1 | 0.749 |
| CAUUGUAGAUUACUCAGAATT against RHOT1 | -0.189 |
| CACAUUAAAGUGUAAAGAATT against PIP3-E | 0.676 |
| GCCUAGAAGUGGAACGUGUTT against IFT57 | -1.1 (active) |
| GGAGAAAACCUUCGAGCAGTT against NKX6-2 | 0.101 |
| GCGCAUCUAUGAUGACGAUTT against UBA1 | 1.34 (active) |
| GAACUGAUAUCUGAAGAGATT against MLPH | -1.2 (active) |
| CCAGCUCUUCCAUACAAUATT against RAB9A | 0.247 |
| GCAAGUCCCUGUACUAUUATT against ANXA2 | 0.499 |
| GCCGUAUAAGUGUCAAGCATT against ZNF57 | 0 |

| Sequence | median seed-adjusted z-score |
| --- | --- |
| GCAUAUUAAGGAGACCUAUTT against HSD17B6 | 0.573 |
| CUGAUUCAAGAGAAGAUUATT against SMARCAL1 | -0.145 |
| GACCUCACGUUGUCGAAGATT against GTPBP4 | 1.01 (active) |
| CGAUUGCUUUUCUACCAACTT against SCP2 | 0.413 |
| CUUCAGUACCUUAUCAUUATT against ST6GALNAC5 | -0.0321 |
| GGAGGAUGACAAGAUCUAUTT against RNF113A | -0.128 |
| CGUUCGACCUGAUCGCAAATT against ODZ2 | -0.0233 |
| CAGUUGAUAUUCAUAAAGATT against ABI2 | -0.0392 |
| AUAACUACCUGAUCAAGAATT against YWHAG | 1.98 (active) |
| GAAUUGACUUCUUGUCUAATT against RAB41 | -0.534 |
| GCGAGAAUCUGUUAGUAAATT against PANK3 | -0.185 |
| AAGGGAAAGUGUACUGGUATT against MMP23B | 0.288 |
| UGGGAGAAGUACAACAAUATT against FAM12A | 0.08 |
| CCUUAGUUCUUCCUCGGAATT against PARP12 | -0.287 |
| GACUAUUCCUGAUCCUUAUTT against AGBL2 | -0.796 |
| GGGUCUUCAUGAUUGGUGUTT against SLC44A5 | 0.179 |
| CCAUAGAAUUCAAAAUCCUTT against BCL2L14 | -0.859 |
| GCAGAAUAACCUCCAGUAUTT against SLC35A2 | 1.06 (active) |
| GGAUCGUGGUCUUUCCAAATT against FNTA | 1.04 (active) |
| GACAAUGGGUUAUUCAGGATT against FNTA | 1.04 (active) |
| GGGACUGGGAUUUACGUUATT against MTMR11 | -0.0244 |
| GCACCGUCAAGGAAGAUAATT against ADAMTSL1 | -0.107 |

| Sequence | median seed-adjusted z-score |
| --- | --- |
| CGCUAUGAUCUGUACCACATT against TMEM147 | 0.233 |
| CCAUCGAUGAUGACUGUAATT against ETFB | 0.0669 |
| AGCUUUUGUUGAGAGUUCATT against YY1 | 1.94 (active) |
| CAUUAUCACUGGUGCACUUTT against CHN1 | 2.1e-05 |
| GGACGACUCUGAUCUGGAUTT against DYNC1I1 | -0.716 |
| UCAGUAUCUUGGUCCUGUATT against CALCB | 0 |
| GACUGACGAUGACACGGAATT against KPNA6 | -1.54 (active) |
| UAAUAAAGCGGAUUCUAGATT against THAP7 | -0.0317 |
| CAUUGUCGUUGGUGCAGUATT against ADCY10 | -0.573 |
| AGCAGGAUAUGAUCCGGAATT against SEC14L4 | -0.714 |
| GGCUGGACAGUAAUUCAGATT against ANGPTL4 | 1.37 (active) |
| GACCUAUCCUUGCACCAGATT against ECT2 | 0.04 |
| CUUCCUGGGUGUAAUGUUATT against IGSF1 | 0.258 |
| GGAUCACGCAGCUCAAGAUTT against TBX1 | -0.744 |
| GAAUUGGACAUUUCGGAUATT against NEK10 | -0.0464 |
| GGAACCUGGAGAUAUCAUUTT against FUT8 | 0.464 |
| GCCUAGACCUCUUCGCUUUTT against PASK | 0 |
| CAAUGAAGAUAUGUUUAGATT against WBP5 | 0.452 |
| GAAACGAUAUGAAUGUAAATT against ZNF491 | 0.0642 |
| GGAUCGACCCAACCUAUGUTT against XYLT2 | 0.148 |
